Where a name gives a salt, the structure may show the parent alone.

This assay relates to OVCAR4. The assay is described as follows: Euclidean distance of Cell Painting phenotypic profile (signed KS, 77 features) to DMSO centroid (dimensionless distance); 5 or 10 uM (library dependent); higher = stronger phenotypic change vs DMSO (phenoactivity). The following applies: 48 h. The essentials:
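At 10 or 5 uM, as set by the library, and 0.1% DMSO final, compounds were applied for 48 h to five cancer lines and one healthy fibroblast line. Stained cells were imaged confocally at 20X in 9 fields per well, and Harmony extracted 77 features scored as signed Kolmogorov-Smirnov statistics against vehicle wells on the same plate. Profiles underwent plate-position correction, correlation weighting and replicate averaging at the top dose. Phenoactivity is the Euclidean distance from each such profile to the median vehicle profile.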
On to `CNC1CCCN(c2c(F)cc3c(=O)c(C(=O)O)cn(C4CC4)c3c2OC)C1` (stereo not given) [Balofloxacin Dihydrate], for which the Euclidean distance was found to be 1.02.

Compound `OCCN1CCN(CCCN2c3ccccc3Sc3ccc(C(F)(F)F)cc32)CC1` [Fluphenazine dihydrochloride] returned an Euclidean distance of 1.77.

In the case of `O=C(O)CCCCC(CCSCc1ccccc1)SCc1ccccc1` (stereo not given), the Euclidean distance was 0.821.

In turn, `CCOC(=O)Nc1ccc(NCc2ccc(F)cc2)nc1N` [Flupirtine maleate] showed an Euclidean distance of 1.37.

As to `N=C(N)NC(=N)N1CCOCC1` [Moroxydine HCl], the Euclidean distance was found to be 1.22.

Compound `O=C(Nc1c(Cl)cncc1Cl)c1ccc(OC(F)F)c(OCC2CC2)c1` [Roflumilast] came in with an Euclidean distance of 1.12.

`C[N+](C)(C)NCCC(=O)[O-]` [Mildronate] came in with an Euclidean distance of 0.82.

As to `CCN(CC)Cc1ccc2cc(COC(=O)Nc3ccc(C(=O)NO)cc3)ccc2c1` [Givinostat (ITF2357)], the Euclidean distance was found to be 3.32.

In turn, `CCN(CC)CCCC(C)Nc1c2ccc(Cl)cc2nc2ccc(OC)cc12` (stereo not given) [Quinacrine Dihydrochloride Dihydrate] displayed an Euclidean distance of 4.71.

As for `CC/C(=C(/CC)c1ccc(O)cc1)c1ccc(O)cc1` [Diethylstilbestrol], the Euclidean distance worked out at 0.682.

The compound `CO/N=C(\C(=O)N[C@@H]1C(=O)N2C(C(=O)O)=C(CSc3nc(=O)c(O)nn3C)CS[C@H]12)c1csc(N)n1` [Ceftriaxone Sodium Trihydrate] returned an Euclidean distance of 0.926.

The compound `CCN(CC)C(=O)/C(C#N)=C/c1cc(O)c(O)c([N+](=O)[O-])c1` [Entacapone] came in with an Euclidean distance of 0.77.

For the compound `C[C@H]1COc2c(C3(N)CC3)c(F)cc3c(=O)c(C(=O)O)cn1c23` [Pazufloxacin mesylate], the Euclidean distance was determined as 1.36.

`O=C(O)c1ccccc1C(=O)Nc1ccc(S(=O)(=O)Nc2nccs2)cc1` [Phthalylsulfathiazole]: the Euclidean distance was found to be 0.869.

On to `OCCOc1ccc(/C(=C(/CCCl)c2ccccc2)c2ccccc2)cc1` [Ospemifene], for which the Euclidean distance stood at 1.06.

For the compound `CN1C2CCCC1CC(NC(=O)c1nn(C)c3ccccc13)C2` (stereo not given) [Granisetron], the Euclidean distance amounted to 2.06.

In turn, `CC1=Nc2ccc(Cl)cc2S(=O)(=O)N1` [Diazoxide] returned an Euclidean distance of 1.25.

Take `Cn1cc(/C=C/C(=O)c2cccc(F)c2)cc1/C=C/C(=O)NO`: the Euclidean distance was 0.539.

As to `CCCc1nc(C)c2c(=O)nc(-c3cc(S(=O)(=O)N4CCN(CC)CC4)ccc3OCC)[nH]n12` [Vardenafil HCl Trihydrate], the Euclidean distance stood at 0.83.

Consider `COc1ccc(S(=O)(=O)N(C(C)=O)c2ccccc2/C=C/c2cc[n+]([O-])cc2)cc1`, for which the Euclidean distance turned out to be 2.97.

Compound `O=C(CCCCCCNC(=O)c1cnc(N(c2ccccc2)c2ccccc2Cl)nc1)NO` [Citarinostat (ACY-241)] had an Euclidean distance of 1.75.

The compound `CC[C@@H](Nc1c(Nc2cccc(C(=O)N(C)C)c2O)c(=O)c1=O)c1ccc(C)o1` had an Euclidean distance of 0.96.

Consider `CC(C)[C@H](C(=O)Nc1ccc(C(=O)NO)cc1)c1ccccc1`, for which the Euclidean distance stood at 3.22.

Compound `Nc1cccc2c1C(=O)N(C1CCC(=O)NC1=O)C2=O` (stereo not given) [Pomalidomide] displayed an Euclidean distance of 0.886.

As for `Nc1nc(N)c2nc(-c3cccc(O)c3)cnc2n1`, the Euclidean distance worked out at 1.9.

For the compound `CC(=O)OCC1=C(C(=O)O)N2C(=O)[C@@H](NC(=O)Cc3cccs3)[C@H]2SC1` [Cephalothin], the Euclidean distance worked out at 1.23.

With `COc1ccc(-c2ccc3c(N4CCOCC4)nc(N4C[C@@H](C)O[C@@H](C)C4)nc3n2)cc1CO`, the Euclidean distance amounted to 2.43.

With `OC(CCCN1CCCCC1)(c1ccccc1)c1ccccc1` [Diphenidol HCl], the Euclidean distance amounted to 1.09.

Take `C[C@H]1COc2c(N3CCN(C)CC3)c(F)cc3c(=O)c(C(=O)O)cn1c23` [Levofloxacin hydrate]: the Euclidean distance stood at 1.57.

As for `CC1=C(C(=O)OC(C)C)C(c2cccc([N+](=O)[O-])c2)C(C(=O)OC2CN(C(c3ccccc3)c3ccccc3)C2)=C(N)N1` (stereo not given) [Azelnidipine], the Euclidean distance was found to be 2.01.

Regarding `C=C1/C(=C\C=C2/CCC[C@]3(C)[C@@H]([C@H](C)CCCC(C)(C)O)CC[C@@H]23)C[C@@H](O)C[C@@H]1O` [Calcitriol], the Euclidean distance is 1.36.

For `O=C(O)/C=C/c1ccc(O)c(O)c1` [Caffeic Acid], the Euclidean distance amounted to 1.23.

For the compound `CC[C@H]1[C@@H](O)[C@@H]2[C@H](CC[C@]3(C)[C@@H]([C@H](C)CCC(=O)O)CC[C@@H]23)[C@@]2(C)CC[C@@H](O)C[C@@H]12` [Obeticholic Acid], the Euclidean distance was found to be 0.844.

In turn, `CCCN1CCCC[C@H]1C(=O)Nc1c(C)cccc1C` [Ropivacaine] had an Euclidean distance of 1.31.

Regarding `CCN(CC)CCOC(=O)C1(C2CCCCC2)CCCCC1` [Dicyclomine HCl], the Euclidean distance is 1.43.

`O=C(O)Cc1ccccc1Nc1c(Cl)cccc1Cl` [Diclofenac acid] came in with an Euclidean distance of 0.711.

In turn, `CCCOC(C(=O)OC1CCN(C)CC1)(c1ccccc1)c1ccccc1` [Propiverine hydrochloride] gave an Euclidean distance of 1.35.

As to `O=C(Nc1ccccc1)Nc1ccc(-c2ccc(C(=O)[C@@H]3CCC[C@H]3C(=O)O)cc2)cc1`, the Euclidean distance was determined as 0.814.

In turn, `CC(=O)c1cc([N+](=O)[O-])c(Sc2ccc(F)cc2F)s1` yielded an Euclidean distance of 1.97.

`Cc1ccc(Cl)cc1N(CC(=O)Nc1c(F)cccc1F)S(C)(=O)=O` showed an Euclidean distance of 0.763.
